Compound activity deposited in PubChem BioAssay by several laboratories.
VLA-4 inh = inhibition in a human VLA-4 binding assay; P13612; VLA-4 expressing cells, ligand binding flow cytometry; inhibition, % (about 7 µM as worked out from the volumes in the protocol); 0.2% of 330,000 active; AID 2557
Pemphigus Ab inh = blocks pemphigus antibody binding to human desmoglein-3; P32926; DSG3-coupled beads, scFv-anti-DSG3-GFP binding, flow cytometry; stronger effect = lower value; binding (percent of control), % at 10 µM; 0.48% of 310,000 active; AID 588358;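 active = binding more than 3 SD below its plate's average and above zero; inconclusive = below that plate limit but binding exactly zero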;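 also: hits lower antibody fragment binding to DSG3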
PKD1 kinase inh = inhibitors of human PKD1 kinase; inhibition, % (test concentration not listed); AID 797; Q15139; 0.056% of 200,000 active; PKD1 kinase fluorescence polarization assay
GRK2 aptamer HTS = human GRK2 inhibition via aptamer displacement; inhibition of aptamer binding, % at 10 µM; AID 488847; bead flow cytometry, FAM-aptamer displacement from GRK2; 0.59% of 330,000 active;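 active = inhibition of aptamer binding above 40%, roughly 3 SD of noise, on plates passing a quality check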;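 also: median bead fluorescence of bound FAM aptamer so fluorescent compounds give negative values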
HDAC3 inh = human HDAC3 inhibition. recombinant HDAC3, fluorogenic peptide/trypsin coupled, fluorescence. 0.15% of 320,000 active. O15379. inhibition, % at 8.3 µM; in the data active = inhibition above about 26%, passing the limit was not always enough; inconclusive = no clear call, values can overlap the other calls
LANA-H2A inh = blocks KSHV LANA binding to histone H2A/H2B; Q9QR71; cell-free LANA-H2A/H2B peptide, fluorescence polarization; inhibition, % (test concentration not listed); 0.6% of 320,000 active; AID 2629; in the data active = inhibition mostly above about 10%, no sharp cut-off; inactive = mostly below about 6.7%
Hits are given with their value; – = inactive; ? = inconclusive; · = not tested or not shown; + = active, no number. Rows were chosen to be rich in hits. Some 1.8% of all compounds tested hit in one or more screens of this group. Rule as the data show it, unless noted: active = inhibition above about 50%; inactive = the rest.

SMILES | VLA-4 inh | Pemphigus Ab inh | PKD1 kinase inh | GRK2 aptamer HTS | HDAC3 inh | LANA-H2A inh
Nc1ccc(C(=O)O)c(O)c1 | – | – | – | – | – | –
Cc1ccc(-n2nnnc2SCC(=O)NCC2(N3CCOCC3)CCCCC2)c(C)c1 | · | – | · | · | · | ·
COc1ccc(S(=O)(=O)Nc2ccccc2C)cc1 | – | – | – | – | – | –
CCOC(=O)c1c(S(=O)(=O)N2CCCCCC2)c(C)n(C)c1C | – | – | · | – | – | –
O=C(NCc1ccncc1)C(=O)NC1CC1 | – | – | – | – | – | +
O=C(NC(Cc1ccccc1)C(=O)Oc1ccc2c(C(F)(F)F)cc(=O)oc2c1)OCc1ccccc1 (centres undefined) | – | – | – | – | – | 175
Nc1ccc2c(c1)[nH]c(=O)c1cc(N)ccc12 | · | 75 | · | · | · | ·
CC(C)(C)c1ccc(OCCOc2ccc(C(C)(C)C)cc2NC=O)c(NC=O)c1 | – | – | · | – | – | –
CCOC(=O)CCNC(=O)N1CCCC(Cc2ccccc2)(C(=O)OCC)C1 (centres undefined) | – | – | · | – | – | –
O=C(CS(=O)(=O)c1ccccc1)Nc1nc2ccccc2s1 | – | – | – | – | – | –
Nc1c(C(=O)Nc2ccccc2Cl)nnn1-c1ccc2c(c1)OCCO2 | – | – | · | – | – | –
COc1ccc(C2=NOC(C(=O)Nc3cccnc3Cl)C2)cc1 (centres undefined) | – | – | – | – | – | –
C[C@@H](c1ccccc1)N1C[C@H]2CCCN2c2cc(Br)ccc2S1(=O)=O | · | – | · | 41 | · | ·
CCc1ccc(CNC(=O)CCC(=O)n2ncc3cc(C)ccc32)cc1 | – | 77 | · | – | – | –
O=C(COc1ccc(F)cc1Br)N1CCN(S(=O)(=O)/C=C/c2ccccc2)CC1 | – | – | – | – | – | 87
Cc1ccc(C(=O)N2CCN(c3ccccn3)CC2)cc1 | – | – | – | – | – | –
Cc1cccc(-n2nnnc2SCC(=O)NCC2(N3CCOCC3)CCCCC2)c1C | – | – | · | – | – | +
O=C(NCc1ccccc1)c1onc(CS(=O)(=O)c2ccccn2)c1C(=O)NCc1ccccc1 | – | – | · | – | – | –
CCOC(=O)C1CCN(C(=S)NC2CC3C=CC2C3)CC1 (centres undefined) | – | – | · | – | – | 21
Cc1ccc2c(c1)N(CC(=O)NCCCc1ccccc1)C(=O)c1cccnc1O2 | – | – | · | – | – | –
Cc1ccc(CCNC(=O)CCS(=O)(=O)c2ccc3nc(C)sc3c2)cc1 | – | -11 | · | – | – | –
O=C(CN1C(=O)/C(=C2/SC(=S)N(CCS(=O)(=O)O)C2=O)c2ccccc21)Nc1cccc(C(F)(F)F)c1 | – | 82 | · | – | – | –
COc1ccccc1NC(=O)CN1C(=O)COc2ccc(S(=O)(=O)N3CCCCCC3)cc21 | – | · | · | – | – | –
CCOC(=O)c1c(NC(=O)CCS(=O)(=O)c2ccccc2)sc2c1CCN(C)C2 | – | – | · | – | – | 53
COc1ccc(N(CCC(=O)Nc2ccccc2F)S(=O)(=O)c2ccc(C)cc2C)cc1 | – | – | · | – | · | ·
SMILES | VLA-4 inh | Pemphigus Ab inh | PKD1 kinase inh | GRK2 aptamer HTS | HDAC3 inh | LANA-H2A inh
CCOC(=O)Cn1c(C)[n+](CC(=O)c2ccccc2)c2ccccc21 | – | · | · | – | – | –
CC(C)C1N=C2c3ccccc3N=C(SCc3cc(=O)n4cc(Cl)ccc4n3)N2C1=O (centres undefined) | – | 78 | – | – | – | –
Cc1ccc(S(=O)(=O)NC2CCCCC2)cc1 | – | – | · | – | – | 45
Cc1ccc(C(C(=O)NC(C)(C)C)N(Cc2cccnc2)C(=O)C(=O)NC2CCCCC2)o1 (centres undefined) | – | – | – | – | – | –
CCCCCCCCOC(=O)c1c(CSC(=N)N)n(C)c2cc(Br)c(OC(C)=O)cc12 | – | – | · | · | 33 | –
CCOc1ccc(C(=O)NCC(=O)N2CCN(c3ccccc3O)CC2)cc1 | – | – | · | – | – | –
CCOc1ccc(CN2CCN(Cc3c(C)nn(CC)c3C)CC2CCO)cc1 (centres undefined) | – | – | · | – | · | –
COc1ccc2cc3c(N)nn(C(=O)c4ccc(Cl)c([N+](=O)[O-])c4)c3nc2c1 | – | – | – | 57 | – | –
CCOC(=O)CSc1nc2sc(C)c(C)c2c(=O)n1N | – | 57 | – | – | – | –
COc1cccc(NC(=S)NNC(=O)CCn2cc([N+](=O)[O-])cn2)c1 | – | – | – | – | – | –
